What all share (assay): PBM binding z-score (relative to random genomic background probes); higher = stronger binding; sequences stand for … in GC…GCGATTGACAGCGTAGAATGAAGG
Assay [1] deals with FXR:RXRa (NR concentration 270 nM, RXRa partner concentration 90 nM). Summed up: (§1)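 Antibodies against each partner of ligand-free nuclear receptor dimers (one per run) detected binding on custom Agilent 4×180K protein-binding microarrays after 1 h incubation. The double-stranded probes had 34-nt variable regions carrying direct-repeat seeds, single-nucleotide variants, half-site ablations and random human genomic background sequences. Binding z-scores, from regression-normalized fluorescence, use the random background probes as reference.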

Assay [2] relates to LXRa:RXRa (NR concentration 270 nM, RXRa partner concentration 90 nM). The procedure, abridged:
as §1

Assay [3] deals with LXRa homodimer (NR concentration 270 nM). The procedure, abridged:
as §1

Assay [4] concerns LXRb:RXRa (NR concentration 270 nM, RXRa partner concentration 90 nM). Summed up: as §1
Assay [5] concerns LXRb homodimer (NR concentration 270 nM). The procedure, abridged: as §1
Assay [6] relates to PPARa:RXRa (NR concentration 270 nM, RXRa partner concentration 90 nM). Summed up:
as §1

In assay [7] the test system is PPARg:RXRa (NR concentration 180 nM, RXRa partner concentration 90 nM). Summed up: as §1
Assay [8] deals with PPARg:RXRa 270nM:90nM, anti-RXR (NR concentration 270 nM, RXRa partner concentration 90 nM). Summed up: as §1
Assay [9] has as its system PPARg:RXRa 30nM:10nM, anti-RXR (NR concentration 30 nM, RXRa partner concentration 10 nM). Summed up:
as §1

The subject of assay [10] is PPARg:RXRa 90nM:30nM, anti-RXR (NR concentration 90 nM, RXRa partner concentration 30 nM). Summed up: as §1
The subject of assay [11] is PPARg:RXRa DBDmut IVT, anti-RXR (DBD mutation: RXRa K156A/R161A, NR concentration 270 nM, RXRa partner concentration 90 nM). Summed up: as §1
Assay [12] deals with PPARg:RXRa IVT, anti-PPARg (NR concentration 270 nM, RXRa partner concentration 90 nM). The procedure, abridged:
as §1

In assay [13] the test system is PPARg DBDmut:RXRa IVT, anti-PPARg (DBD mutation: PPARg1 K132A/R137A, NR concentration 270 nM, RXRa partner concentration 90 nM). Summed up:
as §1

Assay [14] relates to PPARg DBDmut IVT, anti-PPARg (DBD mutation: PPARg1 K132A/R137A, NR concentration 270 nM). The procedure, abridged:
as §1

The subject of assay [15] is PPARg homodimer (NR concentration 180 nM). Summed up:
as §1

The test system of assay [16] is PXR:RXRa (NR concentration 270 nM, RXRa partner concentration 90 nM). Summed up:
as §1

Assay [17] has as its system PXR homodimer (NR concentration 270 nM). Summed up:
as §1

In assay [18] the test system is RARa:RXR (NR concentration 270 nM, RXRa partner concentration 90 nM). The procedure, abridged: as §1
For assay [19], the system named is RARa homodimer (NR concentration 270 nM). Summed up:
as §1

For assay [20], the system named is RARb:RXRa (NR concentration 270 nM, RXRa partner concentration 90 nM). The procedure, abridged: as §1

For the sequence AGAACGAGTGCACGCTGAGTTGATAGCAGAGTAG, the PBM binding z-score is -0.478 in assay [1]; -0.297 in assay [2]; -0.632 in [3]; -0.327 in assay [4]; -1.13 in [5]; 0.0263 in assay [6]. Also, the PBM binding z-score is 0.542 in [7]; -0.2 in assay [8]; -0.197 in assay [9]; -0.307 in assay [10]; -0.434 in assay [11]; 0.0753 in assay [12]. The PBM binding z-score in assay [13] is 0.194; in [14] it was -0.145; in [15], -0.176; in [16], 0.739; in [17] it was 0.603; in assay [18], -0.0592. Further, the PBM binding z-score in assay [19] is -0.662; in assay [20], 0.298.
In the case of CCTTACGGGTCACGAGGTTATAGCCCGACGAGCG, the PBM binding z-score in assay [1] is 6.99; in assay [2], 4.42; in [3] it was 0.302; in [4], 3.77; in assay [5], -0.0981; in assay [6], 6.03. Moreover, the PBM binding z-score was found to be 7.34 in assay [7]; 6.97 in assay [8]; 3.33 in assay [9]; 5.71 in assay [10]; 3.74 in [11]; 5.56 in [12]. The PBM binding z-score in [13] is 0.959; in assay [14], 1.66; in assay [15] it was 3.14; in assay [16], 4.59; in [17], -0.00848; in assay [18], 6.27. The PBM binding z-score in assay [19] was found to be 0.153; in assay [20], 4.74.
For the sequence CCAGACAGGTGAAAGGTAAGTCAGTCTGGTACGC, the PBM binding z-score is 0.207 in assay [1]; 0.575 in [2]; -0.142 in assay [3]; 0.505 in [4]; -0.505 in assay [5]; 2.87 in [6]. Also, the PBM binding z-score in [7] is 4.52; in [8], 5.14; in assay [9], 3; in assay [10] it was 4.82; in assay [11], 2.21; in [12], 2.43. Moreover, the PBM binding z-score in assay [13] was -0.386; in [14], -0.609; in assay [15] it was 0.848; in [16] it was 0.517; in assay [17], -0.131; in assay [18] it was 1.06. Further, the PBM binding z-score in assay [19] worked out at 0.44; in assay [20], 1.14.
As to AGAATGAGGTTAAGATGAGGGAAACAGAATACAT, the PBM binding z-score came out at 2.41 in [1]; 2.35 in assay [2]; 0.0375 in assay [3]; 1.84 in assay [4]; 0.124 in [5]; 3.52 in [6]. Further, the PBM binding z-score is 2.55 in assay [7]; 2.24 in assay [8]; 1.31 in [9]; 1.78 in assay [10]; 2.68 in [11]; 2.39 in [12]. Moreover, the PBM binding z-score in assay [13] came to 1.61; in assay [14], 0.526; in assay [15] it was 0.984; in [16], 1.35; in assay [17] it was 0.581; in assay [18], 2.22. Also, the PBM binding z-score in assay [19] was found to be 0.74; in assay [20] it was 1.95.
As to CGTCCATGGTCAATGCTAGGTCAGTGAAAGCATT, the PBM binding z-score in assay [1] is 0.15; in assay [2], 0.428; in [3], 0.451; in [4] it was 0.222; in assay [5], -0.306; in [6], 0.49. For the same sequence, the PBM binding z-score in assay [7] was -0.131; in assay [8], -0.408; in assay [9], -0.327; in assay [10], -0.269; in assay [11], 0.278; in assay [12], 0.623. In addition, the PBM binding z-score in assay [13] was -0.309; in [14], -0.685; in [15], 0.231; in assay [16] it was 0.368; in assay [17] it was -0.367; in assay [18] it was 0.816. Moreover, the PBM binding z-score in assay [19] was -0.251; in [20], 2.17.
TCTAGCAGGCCAGAGGGTCACCCAAGAGGTACGG: the PBM binding z-score in assay [1] is 1.31; in [2], 1.35; in assay [3], -0.606; in [4] it was 1.36; in assay [5] it was -0.868; in assay [6], 2.83. The PBM binding z-score in [7] worked out at 1.73; in assay [8], 2.84; in [9], 1.92; in [10] it was 2.71; in [11], 0.386; in [12] it was 0.974. Further, the PBM binding z-score in [13] was -0.634; in assay [14] it was -0.348; in [15], 0.411; in [16], 2; in [17], -0.502; in assay [18], 2.95. Moreover, the PBM binding z-score worked out at 0.0468 in assay [19] and 2.43 in assay [20].

(Values after the supplement of paper PMC6555819.)
